# LYPLA2 inh: counter-screen for PME1 inhibitors: inhibitors of human LYPLA2. inhibition, % at 5.9 µM. O95372. recombinant LYPLA2, FP-Rh probe fluorescence polarization. hit rate 0.38% among 320,000. AID 2177;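 active = inhibition above the screen-wide mean plus 3 SD, limit set per campaign, cut at about 26% in these data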
# Target sequence (O95372 whole entry, looked up): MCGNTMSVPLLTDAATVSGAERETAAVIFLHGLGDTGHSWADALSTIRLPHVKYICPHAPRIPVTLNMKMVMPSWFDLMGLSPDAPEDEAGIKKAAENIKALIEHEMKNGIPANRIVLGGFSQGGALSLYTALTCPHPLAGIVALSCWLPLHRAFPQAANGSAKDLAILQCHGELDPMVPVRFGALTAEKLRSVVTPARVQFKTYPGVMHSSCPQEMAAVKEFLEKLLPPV
# PAFAH1B3 inh: blocks human PAF acetylhydrolase 1B catalytic subunit 3 | recombinant PAFAH1B3, FP-rhodamine probe, fluorescence polarization | Q15102 | hit rate 0.28% among 340,000 | AID 492972 | inhibition, % at 3.39 µM;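 active = inhibition above the screen-wide average of all tested compounds plus 3 SD, cut at about 25% in these data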
# Target sequence (Q15102 whole entry, looked up): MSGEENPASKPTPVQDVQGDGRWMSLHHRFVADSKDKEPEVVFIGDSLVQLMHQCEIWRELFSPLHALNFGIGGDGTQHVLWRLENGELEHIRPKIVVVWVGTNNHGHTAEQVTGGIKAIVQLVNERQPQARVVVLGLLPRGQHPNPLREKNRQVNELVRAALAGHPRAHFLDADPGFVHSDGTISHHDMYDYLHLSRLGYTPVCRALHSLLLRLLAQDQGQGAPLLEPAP
# PAFAH1B2 inh: blocks human PAF acetylhydrolase 1b catalytic subunit 2; P68402; recombinant PAFAH1B2, FP-rhodamine activity probe, fluorescence polarization; inhibition, % at 3.39 µM; hit rate 1.2% among 340,000;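 active = inhibition above the mean of all tested compounds plus 3 SD, cut at about 24% in these data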
# PAFAH2 FP inh: PAFAH2 (human) inhibition; inhibition, % at 3.39 µM; recombinant PAFAH2, FP-rhodamine activity probe, fluorescence polarization; hit rate 0.99% among 340,000; AID 492956; Q99487;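 active = inhibition above the mean over all tested compounds plus 3 SD, cut at about 30% in these data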;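 note: inhibitors block probe labeling of enzyme so polarization drops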
# LYPLA1 counter: blocks human lysophospholipase 1, a PME1 counter-screen. O75608. recombinant LYPLA1, FP-Rh probe fluorescence polarization. inhibition, % at 5.9 µM. hit rate 0.16% among 320,000. AID 2174;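 active = inhibition above the mean of all tested compounds plus 3 SD, set per campaign, cut at about 14% in these data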;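 note: inhibitors block serine hydrolase probe labeling of LYPLA1 so polarization falls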
# pPAFAH inh: pPAFAH (human) enzyme inhibition; AID 463082; hit rate 1.5% among 330,000; recombinant pPAFAH, FP-rhodamine probe fluorescence polarization; inhibition, % at 3.39 µM;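 active = inhibition above the mean inhibition across the screen plus 3 SD, cut at about 25% in these data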;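 note: inhibitors block binding of the rhodamine activity-based probe so polarization drops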
# Numbers stand for hits; 0 = inactive; - = no result given. Shown are actives, neighbours in structure and some others; about 2.9% of the full set was active somewhere.
SMILES,LYPLA2 inh,PAFAH1B3 inh,PAFAH1B2 inh,PAFAH2 FP inh,LYPLA1 counter,pPAFAH inh
CC1(C)C=Cc2c(c3c(c4c(=O)c(-c5ccc(O)cc5)coc24)OC(C)(C)CC3)O1,0,0,0,0,0,26
Cc1cnc(C(=O)OCC(=O)Nc2ccccc2[N+](=O)[O-])cn1,-,0,0,0,-,0
CCOC(=O)N1CCC(NCCNC(=O)c2ccc(F)cc2)CC1,0,0,0,0,0,0
O=C(O)C1(c2ccccc2)CCN(S(=O)(=O)c2cccs2)CC1,0,0,0,0,0,0
CCOC(=O)N1CCN(C(=O)c2cccc(S(=O)(=O)Nc3ccc(Br)cc3)c2)CC1,0,0,0,0,0,32.1
O=C(CSc1ccccc1)NCCc1ccccc1,0,0,0,0,0,0
O=C(COc1ccc(S(=O)(=O)N2CCCC2)cc1)N1CCCC1,0,0,0,0,0,31.3
COc1ccccc1NC(=O)CSc1nc(O)c(Cc2ccccc2)c(=O)[nH]1,0,0,0,0,0,0
COc1cccc(C(=O)OCC(=O)c2ccc(Br)s2)c1,0,0,0,46,0,0
Cc1ccc(/C=N/OC(=O)c2nn(C)cc2Cl)cc1,0,0,28.3,0,0,0
COc1ccc(-n2c(Cc3cccn3C)nnc2SCC(=O)Nc2cccc(OC)c2)cc1,0,0,0,0,0,0
CC(c1ccccc1)C(NC(=O)OCC1c2ccccc2-c2ccccc21)C(=O)O (stereo unspecified),0,0,29,0,0,0
COc1ccc(C(=O)OCC(=O)c2ccc(Br)s2)c(OC)c1,0,0,0,30,0,0
O=C(COC(=O)c1cccnc1Cl)Nc1cc(S(=O)(=O)N2CCOCC2)ccc1Cl,0,0,0,0,0,0
COc1cccc(/C=N/n2c(=O)[nH]c3ccccc32)c1OC,0,0,0,0,0,0
Cc1ccccc1C1=NC(C(F)(F)F)(C(F)(F)F)c2c(n(C)c(=O)n(C)c2=O)N1,0,0,0,0,0,0
N/C(=N\OC(=O)CCCOc1ccccc1)c1ccncc1,0,0,0,0,0,0
O=C(O)CCCC(=O)Nc1ccc(Br)cc1C(=O)O,0,0,27.2,0,0,0
CC(C)(C)c1cc(=O)[nH]c(SCc2ccccc2)n1,0,0,0,0,0,30.8
Cc1cccc(N2CC(C(=O)Nc3nnc(SCc4ccccn4)s3)CC2=O)c1 (stereo unspecified),0,0,0,0,0,27
Cc1ccc(NS(=O)(=O)c2ccc3c(c2)N(C)CCO3)cc1,0,0,0,0,0,28.1
Cc1csc(N(C(=O)CCNC(=O)c2ccc([N+](=O)[O-])cc2)c2ccccc2)n1,0,0,0,0,0,0
Cc1ccc(Cc2cnc(NC(=O)C3CCCO3)s2)cc1 (stereo unspecified),0,0,28,0,0,0
Clc1cccc(Cl)c1COc1ccncc1,0,0,0,0,0,0
O=C(CSc1nnnn1C1CC1)N1CCN(c2ccc(O)cc2)CC1,0,0,0,0,0,0
SMILES,LYPLA2 inh,PAFAH1B3 inh,PAFAH1B2 inh,PAFAH2 FP inh,LYPLA1 counter,pPAFAH inh
O=S(=O)(Oc1ccccc1N1CCCCC1)c1ccccc1,0,0,30.9,0,0,0
O=C(/C=C/c1ccccc1)NCCSc1ccc(Cl)cc1,0,0,28.8,0,0,0
COc1ccc(/C(C)=N/Nc2cccc(C(=O)O)c2)cc1OC,0,0,0,0,0,0
COC(=O)c1c(NC(=O)CN2C(=O)NC3(CCC(C)CC3)C2=O)sc2c1CCC2 (stereo unspecified),0,0,0,0,0,0
Cc1ccccc1C(=O)c1cccn1CC(=O)NCc1ccc(Cl)cc1,0,0,30.6,0,0,0
CS(=O)(=O)N(CC(=O)N1CCN(c2ccccc2)CC1)Cc1ccc(Cl)cc1,0,0,25,0,0,0
COc1cc(C2Nc3cccc4cccc(c34)N2)ccc1OC(C)=O,0,38.0,0,0,0,0
COc1ccccc1C(=O)NCCC(=O)NCC(C)(C)N1CCOCC1,0,0,0,0,0,0
CCCCCCSc1nc(O)c(C2OC(=O)c3c2ccc(OC)c3OC)c(=O)n1CC (stereo unspecified),0,0,0,0,0,31.4
COc1ccc(Nc2nc(N)c(C(=O)c3ccc(F)cc3)s2)cc1,0,0,0,0,0,31
O=C1OC[C@@H]2CCCN2C(=O)[C@@H](CC(=O)N(CCO)Cc2ccccc2)C/C=C\C[C@H]1Cc1ccc(F)cc1,-,0,34.3,0,-,0
CN1CCCN(C(=O)/C=C/c2ccc(Cl)cc2Cl)CC1,0,0,0,0,0,0
O=C(Cc1ccc(F)cc1)OCC(=O)N1CCN(S(=O)(=O)c2ccc(Cl)cc2)CC1,0,0,0,0,0,33
CCOCC(=O)Nc1cccc(OC)c1,0,0,0,0,0,0
Cc1cc(/C=C(\C#N)C(=O)N2CCOCC2)c(C)n1C1CCCC1,0,0,0,0,0,0
Nc1nnc(CSCc2ccccc2)s1,0,0,0,0,0,0
CC1CC(=O)N(CC(=O)Nc2ccc(F)cc2)c2ccccc2S1(=O)=O (stereo unspecified),0,0,0,0,0,0
Nc1nnc(CSCc2ccc(Cl)cc2)s1,0,0,27.9,0,0,0
C/C(=N\OC(=O)Nc1ccccc1)c1ccc(C)cc1,0,0,0,0,0,0
S=C(NCc1cccnc1)Nc1ccc(Cl)cc1,0,0,0,0,0,0
Cc1ccc([C@@H]2CC=C(C(=O)O)[C@H](c3ccc(C(C)(C)C)cc3)N2S(=O)(=O)c2ccc(C)cc2)cc1,-,0,86.9,0,-,0
CN(C)C(=O)c1cc(C(=O)c2ccccc2C(F)(F)F)c[nH]1,0,0,0,0,0,0
CN(CC(=O)Nc1ccc(Cl)c(C(F)(F)F)c1)C(=O)CCCNC(=O)c1ccc(Cl)cc1,0,0,52.7,0,0,30.6
NC(=O)c1ccc(Oc2ccc(Cl)cc2)c([N+](=O)[O-])c1,0,0,0,0,0,0
Cc1ccc(C(C[N+](=O)[O-])c2c(-c3ccccc3O)[nH][nH]c2=O)cc1 (stereo unspecified),0,0,25,0,0,0
COc1ccc(S(=O)(=O)Cc2ccc(C(=O)NC3CCCCC3)o2)cc1,0,0,0,0,0,0
Cc1nc(N2CCN(C(=O)COc3ccccc3)CC2)c2c(C)c(C)sc2n1,0,0,0,0,0,0
O=C(O)CCCN1C(=O)C2C3CC(C2C1=O)C1C(c2ccccc2)c2sc(=O)[nH]c2SC31 (stereo unspecified),0,0,81.1,0,0,0
Cc1cc(C(=O)OCC(=O)NCc2cccs2)ccc1[N+](=O)[O-],-,0,0,0,-,31.4
